# Sfp PPTase inh – qHTS Assay for Inhibitors of Bacillus subtilis Sfp phosphopantetheinyl transferase (PPTase). 4'-phosphopantetheinyl transferase ffp (Bacillus subtilis), Q9F4F7. Biochemical Sfp PPTase activity, qHTS. actives 3.5% (n = 310,000). Potency, µM, for the others: largest response in the series, negative = inhibition, hits mostly inhibitors;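 further: the enzyme is Sfp with the accession as filed and its product quenches rhodamine fluorescence; potency means the concentration at half of the fitted maximal effect; 0% = enzyme reaction without inhibitor and -100% = no enzyme wells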
#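 Buffer: 50 mM Hepes-Na pH 7.6, 10 mM MgCl2, 0.01% Nonidet P-40, 0.01% BSA. Enzyme 15 nM, pre-exposed to compound 15 min; substrates then added and fluorescence change tracked over 30 min.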
# BAZ2B block – qHTS Assay for Inhibitors of BAZ2B; AlphaScreen BAZ2B-H3K14Ac peptide displacement; actives 4.4% (n = 360,000); Bromodomain adjacent to zinc finger domain protein 2B (Homo sapiens), Q9UIF8; Potency, µM (series often up to 114 µM), inactives show at the top dose activity change, negative = inhibition, actives largely listed as inhibitors; AID 504333, 2011; further: potency means the concentration at half of the fitted maximal effect; on the % scale 0 is the no-effect control and ±100 the full control effect; nearly all actives have a fitted effect of over 60% in size
# Target sequence (Q9UIF8 whole entry, looked up, the tested form may be a part): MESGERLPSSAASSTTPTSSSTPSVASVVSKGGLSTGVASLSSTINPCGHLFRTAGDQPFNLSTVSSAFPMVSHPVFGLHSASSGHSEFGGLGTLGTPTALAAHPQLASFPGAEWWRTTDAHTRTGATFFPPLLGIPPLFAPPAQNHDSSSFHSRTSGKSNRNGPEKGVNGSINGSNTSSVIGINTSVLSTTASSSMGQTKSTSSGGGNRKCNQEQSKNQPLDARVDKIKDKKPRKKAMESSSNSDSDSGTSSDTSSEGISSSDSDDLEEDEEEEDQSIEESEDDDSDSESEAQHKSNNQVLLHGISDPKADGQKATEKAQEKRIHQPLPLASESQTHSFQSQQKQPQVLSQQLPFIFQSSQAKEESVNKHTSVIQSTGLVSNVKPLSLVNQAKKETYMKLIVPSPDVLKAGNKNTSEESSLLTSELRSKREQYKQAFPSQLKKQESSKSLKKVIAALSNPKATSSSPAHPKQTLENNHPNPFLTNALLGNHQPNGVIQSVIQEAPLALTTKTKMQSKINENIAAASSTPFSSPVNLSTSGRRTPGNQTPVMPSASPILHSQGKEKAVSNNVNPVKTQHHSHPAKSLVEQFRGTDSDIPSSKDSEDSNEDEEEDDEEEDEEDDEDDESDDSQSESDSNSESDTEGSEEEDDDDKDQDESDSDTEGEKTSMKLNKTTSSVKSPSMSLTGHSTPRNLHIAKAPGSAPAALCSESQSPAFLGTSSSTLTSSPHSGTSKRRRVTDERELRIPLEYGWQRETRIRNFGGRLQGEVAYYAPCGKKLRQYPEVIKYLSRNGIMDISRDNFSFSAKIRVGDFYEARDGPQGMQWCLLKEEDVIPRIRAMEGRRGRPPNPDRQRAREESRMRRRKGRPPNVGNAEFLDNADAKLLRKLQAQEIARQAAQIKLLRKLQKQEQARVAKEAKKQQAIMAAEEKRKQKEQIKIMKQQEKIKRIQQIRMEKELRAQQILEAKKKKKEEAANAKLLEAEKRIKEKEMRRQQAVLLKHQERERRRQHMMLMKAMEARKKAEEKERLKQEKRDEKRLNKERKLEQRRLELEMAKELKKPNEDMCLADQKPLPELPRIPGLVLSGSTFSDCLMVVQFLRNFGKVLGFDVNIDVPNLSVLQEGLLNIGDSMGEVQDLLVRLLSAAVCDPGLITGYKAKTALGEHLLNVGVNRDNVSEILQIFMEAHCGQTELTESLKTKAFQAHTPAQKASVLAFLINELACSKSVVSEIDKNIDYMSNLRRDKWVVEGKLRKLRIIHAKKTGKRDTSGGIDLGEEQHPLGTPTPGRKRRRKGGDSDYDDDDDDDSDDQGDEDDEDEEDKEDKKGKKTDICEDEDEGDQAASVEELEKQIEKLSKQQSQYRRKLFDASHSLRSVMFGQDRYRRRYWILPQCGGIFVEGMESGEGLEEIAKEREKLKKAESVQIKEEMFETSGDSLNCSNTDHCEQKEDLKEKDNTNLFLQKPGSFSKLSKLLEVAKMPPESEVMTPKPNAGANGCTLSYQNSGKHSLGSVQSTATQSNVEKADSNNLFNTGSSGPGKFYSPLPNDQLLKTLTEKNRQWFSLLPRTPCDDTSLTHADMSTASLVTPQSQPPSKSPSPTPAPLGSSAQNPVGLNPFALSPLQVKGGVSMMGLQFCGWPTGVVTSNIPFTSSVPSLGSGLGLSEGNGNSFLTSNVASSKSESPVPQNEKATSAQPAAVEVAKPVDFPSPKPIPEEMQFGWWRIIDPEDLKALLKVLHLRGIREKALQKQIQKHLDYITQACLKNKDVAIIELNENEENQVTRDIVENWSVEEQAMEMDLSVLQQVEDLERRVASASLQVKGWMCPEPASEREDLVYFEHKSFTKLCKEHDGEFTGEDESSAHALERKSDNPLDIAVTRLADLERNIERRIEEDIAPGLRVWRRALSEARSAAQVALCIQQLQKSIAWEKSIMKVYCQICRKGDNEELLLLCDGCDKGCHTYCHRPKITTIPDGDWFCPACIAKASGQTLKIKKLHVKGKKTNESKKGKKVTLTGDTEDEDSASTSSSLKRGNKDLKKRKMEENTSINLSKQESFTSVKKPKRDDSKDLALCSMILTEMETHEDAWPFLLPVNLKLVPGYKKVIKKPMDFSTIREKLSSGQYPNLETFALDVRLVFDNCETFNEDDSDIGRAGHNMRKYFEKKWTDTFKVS
#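 Inhibition is scored as reduced AlphaScreen emission. The BAZ2B/b-H3(5-23)K14Ac complex (50 nM each) in PBS pH 7.4, 0.01% Tween-20 meets compound (up to 110 uM) for 30 min at RT before bead addition.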
# HP1b chromo inh – HTS for Inhibitors of HP1-beta Chromodomain Interactions with Methylated Histone Tails. Potency, µM (series often up to 114 µM), for the others: at the top dose activity change, negative = inhibition, hits mostly inhibitors. Chromobox protein homolog 1 (Homo sapiens), P83916. actives 0.56% (n = 390,000). AID 540317, 2011. AlphaScreen HP1-beta / biotin-H3K9me3 peptide binding; further: potency means the concentration at half of the fitted maximal effect; nearly all actives have a fitted effect of over 70% in size
#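 Compound inhibition of the preformed complex between 50 nM HP1-beta and 50 nM biotinylated H3K9me3 peptide was read by AlphaScreen. Buffer was PBS pH 7.4 with 0.01% Tween-20. Incubations ran 30 min at room temperature, with 10 ug/mL donor/acceptor beads.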
# G9a inh-1 – qHTS Assay for Inhibitors of Histone Lysine Methyltransferase G9a; Potency, µM (titrated, usually from 102 µM), inactives show top-dose activity, negative = inhibition, most hits filed as inhibitors; actives 8.8% (n = 350,000); G9a H3K9 monomethylation, AlphaScreen, 2 h; further: potency means the concentration at half of the fitted maximal effect; on the % scale 0 is the no-effect control and ±100 the full control effect; nearly all actives have a fitted effect of over 75% in size
#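 Enzyme 20 nM + cpd, 15 min RT; add b-H3K9 pep 500 nM / SAM 20 uM; 2 h RT; anti-H3K9me1 Ab 0.5 ug/mL + SA donor / anti-rabbit acceptor beads 20 ug/mL each, 10 min; AlphaScreen read.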
# PLK1 PBD inh – qHTS for Inhibitors of PLK1-PDB (polo-like kinase 1 - polo-box domain): Primary Screen; Serine/threonine-protein kinase PLK1 (Homo sapiens), P53350; Plk1 PBD binding of FITC phosphopeptide, fluorescence polarization; Potency, µM, for inactives: max response, negative = inhibition, actives largely listed as inhibitors; actives 2.8% (n = 360,000); further: potency means the concentration at half of the fitted maximal effect; series mostly up to about 57 µM; on the % scale 0 is the no-effect control and ±100 the full control effect; nearly all actives have a fitted effect of over 65% in size
# JMJD2A Tudor inh – qHTS Assay for Inhibitors of JMJD2A-Tudor Domain | Lysine-specific demethylase 4A (Homo sapiens), O75164 | AlphaScreen JMJD2A-Tudor / H3K4me3 peptide binding | Potency, µM (series often up to 114 µM), without a hit: at the highest dose activity change, negative = inhibition, hits mostly inhibitors | actives 4.4% (n = 390,000) | AID 504339, 2011; further: potency means the concentration at half of the fitted maximal effect; on the % scale 0 is the no-effect control and ±100 the full control effect; nearly all actives have a fitted effect of over 50% in size
# JMJD2E inh – Confirmation qHTS Assay for Inhibitors of Human Jumonji Domain Containing 2E (JMJD2E) | actives 93% (n = 140) | shares compounds with JMJD2A Tudor inh | Recombinant JMJD2E, FDH-coupled NADH fluorescence (FDH is formaldehyde dehydrogenase) | Potency, µM (series often up to 56.8 µM), for the others: at the highest dose activity change, negative = inhibition, actives largely listed as inhibitors
# FDH counter – Counterscreen for JMJD2E Inhibitors: qHTS Assay for Inhibitors of Formaldehyde Dehydrogenase (FDH); shares compounds with JMJD2A Tudor inh; FDH enzyme assay, NADH fluorescence kinetic; Potency, µM (titrated, usually from 56.7 µM), without a hit: top-dose activity, negative = inhibition, actives largely listed as inhibitors; actives 10% (n = 140)
# G9a inh-2 – qHTS Assay for Inhibitors of Histone Lysine Methyltransferase G9a: Hit Confirmation; Potency, µM, actives largely listed as inhibitors; G9a H3K9 monomethylation, AlphaScreen, 2 h; actives 89% (n = 370); shares compounds with JMJD2A Tudor inh; AID 588344, 2011; further: potency means the concentration at half of the fitted maximal effect; nearly all actives have a fitted effect of over 65% in size
# RGS4 inh – qHTS for Inhibitors of Regulator of G Protein Signaling(RGS) 4: Hit Validation; shares compounds with JMJD2A Tudor inh; RGS4 GAP activity, Transcreener GDP fluorescence polarization; Potency, µM, actives largely listed as inhibitors; actives 80% (n = 25); AID 602388, 2012
# * hit, by the source's call; ? = inconclusive; · = no result shown; ! = not active in a repeat; [ ] = another dose, or the depositor's remark. In the library only some 12% were active in any assay of this set; here they are far more common. The call rests on the fitted dose curve; in most records, active means well fitted curve in the direction sought with a large enough effect; inconclusive means small, poorly fitted or top-dose-only effect, or another doubt; inactive means no such curve, though single readings can be large; an effect the other way counts as inactive or inconclusive.
SMILES,Sfp PPTase inh,BAZ2B block,HP1b chromo inh,G9a inh-1,PLK1 PBD inh,JMJD2A Tudor inh,G9a inh-2,others
c1ccc(Oc2cccc(OCCn3cncn3)c2)cc1,-5.8%,39.8µM*,-54.7%,1.78µM*,-7.9%,25.1µM*,28.3*,
CCN(CC)S(=O)(=O)c1ccc2c(c1)nc(CN(C)C(=O)Nc1ccc(C)c(Cl)c1)n2C,·,-20.6%,39.6%,10.2%[59 µM],·,-17.9%,·,
N#Cc1cc(O)c(-n2nnc3ccccc32)cc1C#N,-18.9%,-24.4%,36.4%,?,3.5%,0.0%,·,
COc1ccc2c(c1)N(C[C@H](C)CN(C)C)c1ccccc1S2,·,·,-15.9%,·,-0.2%,?,·,
O=S(=O)(c1cccc2ccccc12)N1CCN(c2nc(-c3cccs3)nc3ccccc23)CC1,·,·,33.5%,·,·,-15.0%,·,
CCn1cnc2cc(NCc3nc4ccccc4n3C)ccc21,2.2%,?,-3.8%,2.51µM*,-8.5%,-34.8%,?,
Cc1ccc(N2C(=O)CC(Sc3ncn[nH]3)C2=O)cc1C (stereo unspecified),50.1µM*,?,-61.6%,2µM*,29.9µM*,10µM*,·,JMJD2E inh=7.08µM*;FDH counter=0.224µM*
CCCCOC(=O)c1cccc(NC(=O)/C=C/c2ccccc2Cl)c1,·,14.6%,25.6%,-2.8%[59 µM],·,-12.4%,·,
Nc1cccnc1Oc1ccccc1F,-9.5%,-4.5%,0.5%,8.8%,-14.1%,-9.7%,·,
CC1(C)S[C@@H]2[C@H](NC(=O)[C@@H](N)c3ccccc3)C(=O)N2[C@H]1C(=O)O[C@H]1OC(=O)c2ccccc21,3.5%,·,·,26.5%[21.5 µM],·,·,·,
O=C(CNC(=O)c1cccs1)Nc1ccc2c(c1)OCCO2,·,3.1%,11.8%,6.8%[0.501 µM],-8.0%,-14.5%,·,
O=[N+]([O-])CC(c1ccc(F)cc1)c1c[nH]c2ccccc12 (stereo unspecified),14.1%,-4.5%,16.0%,2.0%,6.0%,-18.5%,·,
CC(C)COC(=O)N1CCCC1C(=O)Nc1nccs1 (stereo unspecified),6.5%,-34.8%,-1.9%,?,-18.4%,-14.0%,12.6*,
COC(=O)C1CCN(S(=O)(=O)c2cc3c4c(c2)CC(=O)N4CCC3)CC1,·,-6.6%,14.1%,4.7%[59 µM],·,-5.8%,·,
Cc1cc(C(=O)C[N+]2(C)CCOCC2)c(C)n1-c1ccc(Br)cc1,13.0%,-36.8%,-5.1%,-26.9%,-2.4%,?,·,
Cc1ccc(-c2nc3cccc(C)n3c2Nc2ccc(F)cc2)o1,·,·,?,·,·,56.2µM*,·,RGS4 inh=18.9*
COc1ccc(NCc2nnc(SCC(=O)c3ccc(OC)cc3)n2C)cc1,-8.5%,-0.6%,18.4%,?,-22.1%,56.2µM*,11.2*,
CCN(CC(=O)Nc1ccc(NC(C)=O)cc1)Cc1c(O)ccc2cc(Br)ccc12,-16.9%,50.1µM*,70.8µM*,1.78µM*,9.47µM*,50.1µM*,0.448*,
CC(C)CC(=O)NC(=S)Nc1ccccc1F,13.6%,7.3%,20.1%,-3.5%[59 µM],-8.1%,-6.4%,·,
COc1ccccc1NC(=O)c1c(NCc2ccc(C)o2)sc2c1CCCCC2,·,?,?,1.26µM*,·,44.7µM*,3.63*,
CCOc1ccc(CCNC(=O)C2CCN(c3ncnc4c3nc3n4CCCCC3)CC2)cc1,·,-5.2%,28.4%,-1.9%[59 µM],·,-13.5%,·,
COc1cc(OC)c(C(=O)CCCN2CCCC2)c(OC)c1,16.5%,7.7%,21.1%,?,-1.7%,-6.5%,9.58*,
COc1ccc(S(=O)(=O)N2CCN(c3ccccc3OC)CC2)cc1-c1noc(C)n1,·,?,22.6%,?,·,-12.3%,·,
c1ccc(-c2ccc3c(c2)NCCN3)cc1,-21.3%,56.2µM*,?,?,-15.8%,44.7µM*,0.564*,
COc1cccc(-c2cncnc2NCc2cccnc2)c1,?,·,·,-6.0%[0.501 µM],·,·,·,RGS4 inh=29.9*
SMILES,Sfp PPTase inh,BAZ2B block,HP1b chromo inh,G9a inh-1,PLK1 PBD inh,JMJD2A Tudor inh,G9a inh-2,others
Fc1ccccc1CNCCC(Cc1ccccc1)c1ccc2c(c1)OCO2 (stereo unspecified),-3.3%,-30.6%,-4.3%,?,0.4%,-24.4%,·,
CCOc1ccc(S(=O)(=O)N2CCC(C(=O)OC(C)C(=O)N3CCOCC3)CC2)cc1 (stereo unspecified),·,-5.5%,25.8%,-2.7%,-1.0%,-8.3%,·,
CNc1oc(Cc2cccc3ccccc23)nc1C#N,9.1%,?,1.4%,?,-3.9%,-29.5%,·,
CCOc1cccc(CNc2ccc(O)cc2)c1OCc1ccc(Cl)cc1Cl,14.1µM*,?,?,2.51µM*,-6.3%,-34.7%,2.52*,
Oc1ccc2ccccc2c1CN1CCOCC1,-2.0%,-35.4%,?,0.355µM*,26.7µM*,?,0.796*,
CC(C)C[C@@H](NC(=O)[C@@H](Cc1ccccc1)NC(=O)c1cnccn1)B(O)O,31.2%,·,·,1.3%[12.7 µM],·,·,·,
CN(CC(=O)Nc1ccc(Cl)c(Cl)c1)CC(=O)Nc1ccc2c(c1)OCO2,·,?,5.3%,-8.0%[2.33 µM],4.1%,-28.8%,·,
CCC(Oc1ccccc1)C(=O)Nc1cc(C(F)(F)F)ccc1N1CCOCC1 (stereo unspecified),·,12.5%,55.1%,-6.2%[12.7 µM],-15.4%,43.8%,·,
O=C(Nc1nc(-c2ccccn2)cs1)c1cccc(-n2cnnn2)c1,?,50.1µM*,105.2%,9.6%[59 µM],-15.1%,79.4µM*,·,RGS4 inh=?
